Screening results from PubChem BioAssay.
The entries come from a sample that favours hits as a whole.
RE007 growth inh: less growth of the S. pombe RE007 Vpr strain | 0.21% of 360,000 active | Potency, µM (doses to about 92.2 µM), actives largely listed as inhibitors | S. pombe RE007 Vpr strain, BacTiter-Glo ATP luminescence, 24 h; active = well fitted falling curve with a large enough effect; inconclusive = small, poorly fitted or top-dose-only effect; inactive = no such curve, though single readings can be large or run the other way; note: nearly all actives have a fitted effect of over 50% in size
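Fission yeast RE007 carrying one integrated HIV-1 vpr copy, seeded at OD 0.01 in PMG+AL medium with 23 nL pinned compound. Grown 24 h at 30 degrees; viability read by BacTiter-Glo luminescence after 5 min.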
Giardia FBPA inh: Giardia lamblia aldolase inhibition; purified Giardia FBPA; Potency, µM (top dose mostly 59.6 µM), most hits filed as inhibitors; 0.71% of 290,000 active; AID 2451; note: nearly all actives have a fitted effect of over 55% in size
Target sequence (A8B2U2 whole entry, looked up): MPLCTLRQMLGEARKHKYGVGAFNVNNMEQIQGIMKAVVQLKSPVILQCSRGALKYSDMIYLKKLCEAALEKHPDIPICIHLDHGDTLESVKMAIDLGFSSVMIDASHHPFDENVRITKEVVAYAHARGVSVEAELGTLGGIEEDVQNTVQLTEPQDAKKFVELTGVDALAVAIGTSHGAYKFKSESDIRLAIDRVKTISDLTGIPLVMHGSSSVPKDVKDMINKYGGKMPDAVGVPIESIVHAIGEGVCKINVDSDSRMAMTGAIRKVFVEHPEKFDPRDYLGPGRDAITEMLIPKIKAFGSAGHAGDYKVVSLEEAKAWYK
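Giardia FBPA (40 nM reagent) was preincubated 10 min at RT with compound (up to 57.5 uM final), then substrate plus GAPDH/TPI/NAD/arsenate coupling system with diaphorase/resazurin was added; resorufin fluorescence (525/598 nm) was read after 20 min.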
Shiga inhibitor: inhibitors of Shiga toxin in Vero cells | 9.2% of 290,000 active | AID 2315 | inhibition, % at 38.7 µM | Vero cells, Shiga toxin protein synthesis inhibition reporter; in the data active = inhibition mostly above about 28%, no sharp cut-off; inactive = mostly below about 43%
Cycloheximide cs: counter-screen hit for Shiga toxin inhibitors, cycloheximide. cell reporter, cycloheximide protein synthesis inhibition counterscreen. max response, %. 12% of 300,000 active; in the data active = max response mostly above about 13%, no sharp cut-off; inactive = mostly below about 14%; note: read at 38.3 µM for the half of the compounds with a filed dose
Tb PYK inh: T. brucei pyruvate kinase inhibition; TbPYK enzyme, Kinase-Glo Plus ATP luminescence, 45 min; AID 624173; Potency, µM (doses to about 76.8 µM), most hits filed as inhibitors; Q57TT1; 0.12% of 410,000 active; note: nearly all actives have a fitted effect of over 50% in size
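T. brucei PYK with substrate was exposed to pin-transferred compounds across a concentration series, then started with 130 uM ADP (final). After 45 min at room temperature, Kinase-Glo Plus luminescence was read, normalized and curve-fitted.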
LmPK inh: inhibitors of Leishmania mexicana pyruvate kinase; Q27686; purified LmPK, Kinase-Glo ATP luminescence, 1 h; Potency, µM (top dose mostly 57.5 µM), usual class: inhibitors; 0.37% of 290,000 active; AID 1721
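Purified LmPK (0.1 nM) converted ADP (0.1 mM) to ATP with PEP (0.5 mM) in imidazole buffer pH 7.2 with KCl and MgCl2, 1 h at room temperature. ATP was read by Kinase-Glo luminescence; data normalized to uninhibited and no-enzyme controls.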
Each line names hits and unclear results; the compound was inactive in the other large screens. Unless noted, calls come from the whole dose curve; as a rule, active = well fitted curve in the direction sought with a large enough effect; inconclusive = small, poorly fitted or top-dose-only effect, or another doubt; inactive = no such curve, though single readings can be large; an effect the other way counts as inactive or inconclusive.

CSc1ccc(C2c3[nH]c4ccccc4c3CCN2C(=O)CCC2CCCC2)cc1 (configuration not stated)	none (no result: RE007 growth inh, Giardia FBPA inh, Shiga inhibitor, Cycloheximide cs, LmPK inh)
COC(=O)c1c(NC(=O)c2ccc(C)o2)sc2c1CCCCC2	Shiga inhibitor 73, Cycloheximide cs 50
CC(Sc1nnc(Nc2ccccc2)s1)C(=O)Nc1nc(-c2ccccc2)cs1 (configuration not stated)	none
CCCNC(=O)c1cc(-c2ccco2)on1	Shiga inhibitor 120, Cycloheximide cs 49
CCCCC1=CC2=C(OC(C)=O)C(=O)C(C)(OC(=O)c3ccc(Cl)nc3)C(=O)C2=CO1 (configuration not stated)	none (no result: RE007 growth inh, Shiga inhibitor, Cycloheximide cs, Tb PYK inh, LmPK inh)
Cn1c(CC(=O)Nc2ccccc2F)nnc1SCC(=O)N1CCOCC1	Cycloheximide cs 29.9 (no result: Giardia FBPA inh)
Cc1ccc(NC(=O)C2Cc3ccccc3O/C2=N\O)cc1C (configuration not stated)	Shiga inhibitor 74, Cycloheximide cs 49
Cc1ccc(C(=O)N2CCc3ccccc32)cc1	Shiga inhibitor 89.7, Cycloheximide cs 30.9
CCOC(=O)c1cnc(SCc2ccccc2)nc1N	Shiga inhibitor 109, Cycloheximide cs 47
Cc1ccccc1Cn1cnc2nc3c(cc2c1=O)CC(C)CC3 (configuration not stated)	none (no result: RE007 growth inh, Giardia FBPA inh, Shiga inhibitor, Cycloheximide cs, LmPK inh)
CC1Cc2nc(SCC(=O)Nc3ccc4c(c3)OCCO4)n(C)c(=O)c2S1 (configuration not stated)	Cycloheximide cs 9.0
N=c1oc2ccc3ccccc3c2cc1-c1nc(-c2ccccc2)cs1	none
COc1ccc(C(=O)Cn2c(=N)n(C)c3ccccc32)cc1	Shiga inhibitor 85, Cycloheximide cs 60
COc1ccc(/C(C)=N/NC(=O)c2ccc(N(C)C)cc2)cc1	none
O=C(/C=C/Nc1ccccc1C(F)(F)F)c1ccco1	Shiga inhibitor 59, Cycloheximide cs 44
CN(C)c1ccc(C(CNC(=O)c2ccccc2F)N2CCc3ccccc32)cc1 (configuration not stated)	none (no result: RE007 growth inh, Giardia FBPA inh, Shiga inhibitor, Cycloheximide cs, LmPK inh)
CCOc1ccccc1-c1nc(-c2ccc(NC(=O)c3ccc(Br)o3)cc2)no1	Cycloheximide cs 44.3
Cc1cc(C(=O)OCC(=O)NC2CCC(C)CC2)c(C)o1 (configuration not stated)	none (no result: Giardia FBPA inh, Shiga inhibitor, Cycloheximide cs, LmPK inh)
CCc1c(C)nc2cc(-c3cccc(Br)c3)[nH]n2c1=O	Giardia FBPA inh inconclusive, Shiga inhibitor 80, Cycloheximide cs 38
c1ccc2c(c1)oc1c(NCc3ccc4c(c3)OCO4)ncnc12	none
CCOC(=O)c1ccc(N/C=C/C(=O)c2ccccc2)cc1	Giardia FBPA inh inconclusive, Shiga inhibitor 54, Cycloheximide cs 43
COc1ccc(-c2csc(NCc3ccco3)n2)cc1	RE007 growth inh inconclusive, Shiga inhibitor 72, Cycloheximide cs 42
CCOC(=O)c1ccc2ncc(C(=O)OCC)c(NCc3ccco3)c2c1	Cycloheximide cs 27
S=c1nc(-c2ccccc2)n(Cc2ccco2)c2c1CCCC2	none (no result: RE007 growth inh, Tb PYK inh)
COc1ccc(Cl)cc1NC(=O)Cn1c2ncccc2c(=O)n1-c1ccc(C)c(C)c1	none (no result: RE007 growth inh, Giardia FBPA inh, Shiga inhibitor, Cycloheximide cs, LmPK inh)
COc1ccc(NS(=O)(=O)c2ccc3c(c2)CCN3C(=O)CCC(=O)O)cc1OC	Shiga inhibitor 64, Cycloheximide cs 33
COCc1cc(O)c(O)c(O)c1-c1c(COC)cc(O)c(O)c1O	Giardia FBPA inh 4µM (no result: RE007 growth inh, Tb PYK inh, LmPK inh)
O=C(c1ccc(Nc2nccc(-c3cc4ccccc4s3)n2)cc1)N1CCC(N2CCCC2)CC1	none (no result: RE007 growth inh, Tb PYK inh, LmPK inh)
O=C(c1cnc2ccc3ccccc3c2c1)c1cc(F)ccc1O	Shiga inhibitor 69, Cycloheximide cs 46
CC1(C)CC(=O)C(C=NCCN2CCN(C3CC(=O)N(c4ccc(Cl)c(Cl)c4)C3=O)CC2)=C(O)C1 (configuration not stated)	RE007 growth inh 10µM
COc1ccccc1-n1c(C)cc(/C=C2/C(=N)N3C(=NC2=O)SN=C3S(C)(=O)=O)c1C	Shiga inhibitor 116.1, Cycloheximide cs 23.9
O=C(NCc1cccnc1)c1cc(C2CCCCN2C(=O)CCCc2ccccc2)on1 (configuration not stated)	none (no result: Giardia FBPA inh, Shiga inhibitor, Cycloheximide cs, LmPK inh)
Cc1nc2cc(NC(=O)Nc3nccs3)ccc2n1C	Shiga inhibitor 35, Cycloheximide cs 22
O=C(O)c1cccc(NC(=O)c2ccc(COc3ccc(Cl)cc3)cc2)c1	none
COc1ccccc1Cc1nc2ccccc2[nH]c1=O	none (no result: RE007 growth inh, Giardia FBPA inh, Shiga inhibitor, Cycloheximide cs, LmPK inh)
Cc1ccccc1NC(=O)C(=O)NCc1ccccn1	Cycloheximide cs 27
O=c1oc2ccccc2nc1/C=C(O)/C=C/c1ccc(F)cc1	RE007 growth inh inconclusive, Shiga inhibitor 85, Cycloheximide cs 44
CCOC(=O)C1CCCN(C(=O)CSc2ccccc2)C1 (configuration not stated)	Shiga inhibitor 63.9, Cycloheximide cs 43.0
CSCC[C@H](NC(=O)[C@H](CC(C)C)NC(=O)[C@@H]1CCCN1C(=O)[C@H](Cc1ccccc1)NC(=O)[C@H](Cc1ccccc1)NC(=O)[C@H](CCC(N)=O)NC(=O)[C@H](CCC(N)=O)NC(=O)[C@@H]1CCCN1C(=O)[C@H](CCCCN)NC(=O)[C@@H]1CCCN1C(=O)[C@@H](N)CCCN=C(N)N)C(N)=O	none (no result: RE007 growth inh, Tb PYK inh, LmPK inh)
COc1ccc(S(=O)(=O)NCc2ccc3c(c2)CCN3C(=O)c2ccccc2)cc1OC	none (no result: RE007 growth inh, Giardia FBPA inh, Shiga inhibitor, Cycloheximide cs, LmPK inh)
